In the supplement of paper PMC8728848:
Many of the other results were omitted from the sample, so the strongest signals are more common in it than they were.

Tests used:
Experiment in all cases: glycan array binding signal (z-score within array); higher = stronger binding
Settings in all cases: glycan notation: IUPAC condensed, linker removed
[1] = molecular target: Fuc(a1-2)Gal(b1-3)GalNAc(a1-3)[Fuc(a1-2)]Gal(b1-4)GlcNAc
Method in brief: (§1)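 Negative Z-scores can be read as non-binding. The Z-score is calculated within each array and then averaged across arrays of one protein sequence at different concentrations or buffers and across linkers. Arrays, 3228 in all, were curated from the Consortium for Functional Glycomics database and kept only where the protein sequence was available.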

[2] = molecular target: Fuc(a1-2)Gal(b1-4)Fuc(a1-3)]GlcNAc(b1-2)Man(a1-3)[Fuc(a1-2)Gal(b1-4)[Fuc(a1-3)]GlcNAc(b1-2)Man(a1-6)]Man(b1-4)GlcNAc(b1-4)GlcNAc
Method in brief: as §1

[3] = molecular target: Fuc(a1-2)Gal(b1-4)GlcNAc(b1-2)Man(a1-3)[Fuc(a1-2)Gal(b1-4)GlcNAc(b1-2)Man(a1-6)]Man(b1-4)GlcNAc(b1-4)[Fuc(a1-6)]GlcNAc
Method in brief: as §1

[4] = molecular target: Fuc(a1-2)Gal(b1-4)GlcNAc(b1-3)GalNAc
Method in brief: as §1

[5] = molecular target: Fuc(a1-2)Gal(b1-4)[Fuc(a1-3)]GlcNAc(b1-3)GalNAc
Method in brief: as §1

[6] = molecular target: Fuc(a1-2)[Gal(a1-3)]Gal(b1-3)GalNAc(b1-3)Gal(a1-4)Gal(b1-4)Glc
Method in brief: as §1

[7] = molecular target: Fuc(a1-2)[GalNAc(a1-3)]Gal
Method in brief: as §1

[8] = molecular target: Fuc(a1-2)[GalNAc(a1-3)]Gal(b1-4)[Fuc(a1-3)]GlcNAc(b1-3)GalNAc
Method in brief: as §1

[9] = molecular target: Fuc(a1-3)[Gal(b1-4)]GlcNAc(b1-2)Man(a1-3)[Fuc(a1-3)[Gal(b1-4)]GlcNAc(b1-2)Man(a1-6)]Man(b1-4)GlcNAc(b1-4)[Fuc(a1-6)]GlcNAc
Method in brief: as §1

Gal(b1-2)Gal = molecular target: Gal(b1-2)Gal
Method in brief: as §1

Gal(b1-3)GlcNAc = molecular target: Gal(b1-3)GlcNAc
Method in brief: as §1

Gal(b1-3)GlcNAc(b1-2)Man = molecular target: Gal(b1-3)GlcNAc(b1-2)Man
Method in brief: as §1

[10] = molecular target: Gal(b1-3)GlcNAc(b1-2)Man(a1-3)[Gal(b1-3)GlcNAc(b1-2)Man(a1-6)]Man(b1-4)GlcNAc(b1-4)GlcNAc
Method in brief: as §1

[11] = molecular target: Gal(b1-3)GlcNAc(b1-3)Gal(b1-4)Glc
Method in brief: as §1

[12] = molecular target: Gal(b1-3)[Fuc(a1-4)]GlcNAc(b1-3)Gal(b1-3)[Fuc(a1-4)]GlcNAc
Method in brief: as §1

Gal(b1-4)GlcNAc(b1-2)Man = molecular target: Gal(b1-4)GlcNAc(b1-2)Man
Method in brief: as §1

[13] = molecular target: Gal(b1-4)GlcNAc(b1-2)Man(a1-3)[Gal(b1-4)GlcNAc(b1-2)Man(a1-6)]Man(b1-4)GlcNAc(b1-4)GlcNAc
Method in brief: as §1

[14] = molecular target: Gal(b1-4)GlcNAc(b1-2)[Gal(b1-4)GlcNAc(b1-6)]Man(a1-6)[GlcNAc(b1-4)][Gal(b1-4)GlcNAc(b1-2)Man(a1-3)]Man(b1-4)GlcNAc(b1-4)GlcNAc
Method in brief: as §1

[15] = molecular target: Gal(b1-4)GlcNAc(b1-3)Gal(b1-4)GlcNAc
Method in brief: as §1

[16] = molecular target: Gal(b1-4)GlcNAc(b1-3)Gal(b1-4)GlcNAc(b1-3)Gal(b1-4)GlcNAc(b1-2)Man(a1-3)[Gal(b1-4)GlcNAc(b1-3)Gal(b1-4)GlcNAc(b1-3)Gal(b1-4)GlcNAc(b1-2)Man(a1-6)]Man(b1-4)GlcNAc(b1-4)GlcNAc
Method in brief: as §1

[17] = molecular target: Gal(b1-4)GlcNAc(b1-3)Gal(b1-4)GlcNAc(b1-3)Gal(b1-4)GlcNAc(b1-3)Gal(b1-4)GlcNAc(b1-3)Gal(b1-4)GlcNAc(b1-2)Man(a1-3)[Gal(b1-4)GlcNAc(b1-3)Gal(b1-4)GlcNAc(b1-3)Gal(b1-4)GlcNAc(b1-3)Gal(b1-4)GlcNAc(b1-3)Gal(b1-4)GlcNAc(b1-2)Man(a1-6)]Man(b1-4)GlcNAc(b1-4)[Fuc(a1-6)]GlcNAc
Method in brief: as §1

Gal3S(b1-3)GlcNAc = molecular target: Gal3S(b1-3)GlcNAc
Method in brief: as §1

[18] = molecular target: Gal3S(b1-3)[Fuc(a1-4)]GlcNAc
Method in brief: as §1

Gal6S(b1-4)GlcNAc6S = molecular target: Gal6S(b1-4)GlcNAc6S
Method in brief: as §1

[19] = molecular target: GlcNAc(a1-4)Gal(b1-4)GlcNAc(b1-3)Gal(b1-4)[Fuc(a1-3)]GlcNAc(b1-3)Gal(b1-4)[Fuc(a1-3)]GlcNAc
Method in brief: as §1

[20] = molecular target: GlcNAc(b1-2)[GlcNAc(b1-4)]Man(a1-3)[GlcNAc(b1-2)Man(a1-6)]Man(b1-4)GlcNAc(b1-4)GlcNAc
Method in brief: as §1

[21] = molecular target: GlcNAc(b1-3)Gal(b1-4)GlcNAc(b1-3)[GlcNAc(b1-3)Gal(b1-4)GlcNAc(b1-3)]GalNAc
Method in brief: as §1

[22] = molecular target: Kdn(a2-3)Gal(b1-4)[Fuc(a1-3)]GlcNAc
Method in brief: as §1

[23] = molecular target: Neu5Ac(a2-3)Gal(b1-3)GlcNAc(b1-3)Gal(b1-3)GlcNAc
Method in brief: as §1

[24] = molecular target: Neu5Ac(a2-3)Gal(b1-3)[Neu5Ac(a2-6)]GlcNAc(b1-3)[Fuc(a1-3)[Gal(b1-4)]GlcNAc(b1-6)]Gal(b1-4)Glc
Method in brief: as §1

[25] = molecular target: Neu5Ac(a2-3)Gal(b1-4)GlcNAc(b1-2)Man(a1-3)[Neu5Ac(a2-6)Gal(b1-4)GlcNAc(b1-2)Man(a1-6)]Man(b1-4)GlcNAc(b1-4)GlcNAc
Method in brief: as §1

[26] = molecular target: Neu5Ac(a2-3)Gal(b1-4)GlcNAc(b1-3)Gal(b1-3)GlcNAc
Method in brief: as §1

[27] = molecular target: Neu5Ac(a2-3)Gal(b1-4)GlcNAc(b1-3)Gal(b1-4)GlcNAc(b1-3)Gal(b1-4)GlcNAc(b1-2)Man(a1-3)[Neu5Ac(a2-3)Gal(b1-4)GlcNAc(b1-3)Gal(b1-4)GlcNAc(b1-3)Gal(b1-4)GlcNAc(b1-2)Man(a1-6)]GalNAc
Method in brief: as §1

[28] = molecular target: Neu5Ac(a2-3)Gal(b1-4)GlcNAc(b1-3)Gal(b1-4)GlcNAc(b1-3)[Neu5Ac(a2-3)Gal(b1-4)GlcNAc(b1-3)Gal(b1-4)GlcNAc(b1-6)]GalNAc
Method in brief: as §1

[29] = molecular target: Neu5Ac(a2-3)Gal(b1-4)GlcNAc(b1-3)[Neu5Ac(a2-3)Gal(b1-4)GlcNAc(b1-6)]GalNAc
Method in brief: as §1

[30] = molecular target: Neu5Ac(a2-3)Gal(b1-4)[Fuc(a1-3)]GlcNAc(b1-3)GalNAc
Method in brief: as §1

[31] = molecular target: Neu5Ac(a2-6)Gal(b1-4)GlcNAc(b1-2)Man(a1-3)[GlcNAc(b1-4)][Neu5Ac(a2-6)Gal(b1-4)GlcNAc(b1-2)Man(a1-6)]Man(b1-4)GlcNAc(b1-4)GlcNAc
Method in brief: as §1

[32] = molecular target: Neu5Ac(a2-6)Gal(b1-4)GlcNAc(b1-2)Man(a1-3)[Man(a1-6)]Man(b1-4)GlcNAc(b1-4)GlcNAc
Method in brief: as §1

[33] = molecular target: Neu5Ac(a2-6)Gal(b1-4)GlcNAc(b1-2)Man(a1-6)Man(b1-4)GlcNAc(b1-4)GlcNAc
Method in brief: as §1

[34] = molecular target: Neu5Ac(a2-6)Gal(b1-4)GlcNAc(b1-3)Gal(b1-4)GlcNAc(b1-3)Gal(b1-4)GlcNAc(b1-2)Man(a1-3)[Neu5Ac(a2-6)Gal(b1-4)GlcNAc(b1-3)Gal(b1-4)GlcNAc(b1-3)Gal(b1-4)GlcNAc(b1-2)Man(a1-6)]GalNAc
Method in brief: as §1

B1: Epa20 (Candida glabrata) (protein)
chain: MGSSHHHHHHSSGLVPRGSHMASSNIPNNYPLGCSNKYSGHLPGLKMELYSYNYVNPRHPDPQNPGKLDQLYDPNLLGTYECFDSSYKDINYPRVGYKSKTLIGRSDGVSGILNFNFVPPWGCMPQKGQLPPAYNFKSNITLSNFTMILFGYFKPKISGNHIFSLHGDDLIYLNFGAGNAFDCCRQESSADNFGNYQAFSLWGINWEKKTLTVYLDMNTYYPIRIFYNNRDYQAIFNFSFKTEFDSSPVIDFQDYFFFLRDIDGGCPGEV
[1]
  glycan array binding signal (z-score): -0.278
[2]
  glycan array binding signal (z-score): 3.16
[3]
  glycan array binding signal (z-score): -0.005
[4]
  glycan array binding signal (z-score): -0.072
[5]
  glycan array binding signal (z-score): 4.96
[6]
  glycan array binding signal (z-score): -0.067
[7]
  glycan array binding signal (z-score): -0.452
[8]
  glycan array binding signal (z-score): 3.14
[9]
  glycan array binding signal (z-score): 0.822
Gal(b1-2)Gal
  glycan array binding signal (z-score): -0.763
Gal(b1-3)GlcNAc
  glycan array binding signal (z-score): -0.446
Gal(b1-3)GlcNAc(b1-2)Man
  glycan array binding signal (z-score): 0.049
[10]
  glycan array binding signal (z-score): 0.704
[11]
  glycan array binding signal (z-score): -0.669
[12]
  glycan array binding signal (z-score): -0.28
Gal(b1-4)GlcNAc(b1-2)Man
  glycan array binding signal (z-score): -0.114
[13]
  glycan array binding signal (z-score): -0.534
[14]
  glycan array binding signal (z-score): -0.48
[15]
  glycan array binding signal (z-score): -0.384
[16]
  glycan array binding signal (z-score): 3.18
[17]
  glycan array binding signal (z-score): 6.07
Gal3S(b1-3)GlcNAc
  glycan array binding signal (z-score): -0.241
[18]
  glycan array binding signal (z-score): 0.569
Gal6S(b1-4)GlcNAc6S
  glycan array binding signal (z-score): 0.939
[19]
  glycan array binding signal (z-score): 0.435
[20]
  glycan array binding signal (z-score): -0.31
[21]
  glycan array binding signal (z-score): 0.532
[22]
  glycan array binding signal (z-score): 0.229
[23]
  glycan array binding signal (z-score): -0.76
[24]
  glycan array binding signal (z-score): 2.49
[25]
  glycan array binding signal (z-score): -0.493
[26]
  glycan array binding signal (z-score): -0.463
[27]
  glycan array binding signal (z-score): 2.75
[28]
  glycan array binding signal (z-score): 4.06
[29]
  glycan array binding signal (z-score): 2.82
[30]
  glycan array binding signal (z-score): 2.98
[31]
  glycan array binding signal (z-score): -0.397
[32]
  glycan array binding signal (z-score): 0.402
[33]
  glycan array binding signal (z-score): -0.108
[34]
  glycan array binding signal (z-score): 3.97
